Compound activity (PubChem)
HADH2 inhib: HADH2 (human) dehydrogenase inhibition; Q99714; recombinant HADH2, NADH fluorescence, beta-hydroxybutyryl-CoA; AID 886; Potency, µM (titrated, usually from 57.1 µM), usual class: inhibitors; 73,000 compounds, 3.4% hits; also: nearly all actives have a fitted effect of over 60% in size
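E. coli-expressed His-tagged HADH2 tested at 20 nM in alkaline Tris buffer (pH 9.0); oxidation of 90 uM beta-hydroxybutyryl-CoA with 1 mM NAD+ tracked fluorimetrically for 4 min.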
A350 fluor: A350 region autofluorescence | Compound autofluorescence, 340/450 nm, Alexa 350 dye-equivalents; active compounds read high | max dye-equivalent concentration, M | 59,000 compounds, 11% hits; in the data active = max dye-equivalent concentration above about 10 nM; inconclusive = mostly about 1.1 nM to 9.6 nM
4-MU autofl: compounds fluorescent in 4-MU spectral region; compound autofluorescence, 340/450 nm, 4-MU equivalents; active compounds read high; max dye-equivalent concentration, M; AID 589; 59,000 compounds, 11% hits; in the data active = max dye-equivalent concentration above about 10 nM; inconclusive = mostly about 1.1 nM to 9.6 nM
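Intrinsic fluorescence at 340/450 nm (ex/em) was read after 15 min at room temperature in pH 8.0, 100 mM Tris. Each compound concentration expressed as 4-MU-equivalent concentration from a six-point 4-MU standard series on each plate.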
AID923: qHTS Assay for Allosteric/Competitive Inhibitors of Caspase-1: Spectroscopic Profiling in AFC Spectral Region. compound fluorescence, AFC spectral region (405/520 nm). Potency, µM (top dose mostly 57.5 µM), hits mostly activators. 75,000 compounds, 1.1% hits. AID 923, 2007
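Compound autofluorescence profiled at 405 nm ex/520 nm em during kinetic caspase 1 run (50 nM enzyme, 5 uM Ac-WEHD-AFC, HEPES pH 7.5, 10 mM DTT). Titration up to 57 uM; baseline from regression intercept, normalized to AFC standard curve.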
HSD17B inhib: HSD17B dehydrogenase inhibition. 75,000 compounds, 7.6% hits. recombinant HSD17B10, NADH fluorescence kinetic. Q99714. Potency, µM (highest dose often 57.1 µM), actives largely listed as inhibitors;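 also: the protocol describes HADH2 (HSD17B10) and not the HSD17B4 of the title; nearly all actives have a fitted effect of over 70% in size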
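Enzyme plus compound, 15 min room temperature; substrate mix added (NAD+ 1 mM, beta-hydroxybutyryl-CoA 90 uM final); plates read kinetically for NADH fluorescence. HADH2 was His-tagged, E. coli-derived, 20 nM.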
GBA activity: modulators of human glucocerebrosidase; P04062; purified enzyme, resorufin glucoside fluorescence (screen aimed at inhibitors), 20 min; Potency, µM; 48,000 compounds, 1.1% hits; in the data active = potency below about 15 µM; inconclusive = mostly about 16 µM to 33 µM;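 also: the screen sought inhibitors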
Target sequence (P04062 whole entry, looked up): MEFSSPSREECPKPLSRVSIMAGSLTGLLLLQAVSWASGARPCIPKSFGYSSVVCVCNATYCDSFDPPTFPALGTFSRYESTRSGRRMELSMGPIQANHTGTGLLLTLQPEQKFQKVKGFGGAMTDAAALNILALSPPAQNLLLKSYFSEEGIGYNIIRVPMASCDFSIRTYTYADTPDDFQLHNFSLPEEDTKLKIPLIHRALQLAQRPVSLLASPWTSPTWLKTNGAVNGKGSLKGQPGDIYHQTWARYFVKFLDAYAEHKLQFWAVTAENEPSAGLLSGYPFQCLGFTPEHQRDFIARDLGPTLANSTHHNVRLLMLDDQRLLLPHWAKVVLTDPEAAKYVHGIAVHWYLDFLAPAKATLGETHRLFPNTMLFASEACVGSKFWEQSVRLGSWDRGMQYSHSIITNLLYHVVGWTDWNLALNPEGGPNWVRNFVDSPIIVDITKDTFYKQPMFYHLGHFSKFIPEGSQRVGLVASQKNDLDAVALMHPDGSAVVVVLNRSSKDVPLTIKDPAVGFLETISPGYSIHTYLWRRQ
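Wild-type enzyme at 0.2 nM final in 50mM citric acid/KH2PO4, 10mM sodium taurocholate, 0.01% tween-20, pH 5.9, with resorufin beta-D-glucopyranoside at 30 uM final. Compounds titrated, 20 min at RT, red fluorescence read; AC50 from titration.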
Large screens that a line does not name were inactive. A selection: hits, their analogues and other compounds. The true share with any hit is near 13%. Unless noted, calls follow the shape of the dose curve; as a rule, active = well fitted curve in the direction sought with a large enough effect; inconclusive = small, poorly fitted or top-dose-only effect, or another doubt; inactive = no such curve, though single readings can be large; an effect the other way counts as inactive or inconclusive.

C=CCn1c(=O)c2c(nc(-c3ccc(S(=O)(=O)O)cc3)n2C)n(C)c1=O	A350 fluor 3.6e-08M, 4-MU autofl 2.5e-08M, HSD17B inhib 25µM (no result: GBA activity)
Fc1ccc2[nH]c3c(N4CCN(c5ccccc5)CC4)ncnc3c2c1	HADH2 inhib inconclusive, HSD17B inhib inconclusive
CCOC(=O)c1cccc(S(=O)(=O)N(CCO)Cc2cc3cc(OC)c(OC)cc3[nH]c2=O)c1	A350 fluor 1.6e-08M, 4-MU autofl 1.5e-08M
CCC1=C(OC(=O)N(CC)CC)N2C(=O)OC(=NCCOC)[C@]2(C)[C@H]2C1=CC[C@H]1C(=O)N(C)C(=O)[C@H]12	none (no result: HADH2 inhib, A350 fluor, 4-MU autofl, GBA activity)
Cc1ccc([N+](=O)[O-])c(C)c1	none (no result: A350 fluor, 4-MU autofl, GBA activity)
CCN1c2ccccc2-c2nc3ccccc3n2C1c1ccncc1 (stereo not drawn)	A350 fluor 1.3e-07M, 4-MU autofl 9.7e-08M, HSD17B inhib 25µM
Cc1cnc(C(=O)OCC(=O)NC2CCCCC2)cn1	none
O=C(NC1CCCC1)C(c1cccs1)N(C(=O)c1ccco1)c1ccc2c(c1)OCCO2 (stereo not drawn)	none
CC(C(=O)NC1CCCC1)N(C(=O)c1snc(C(N)=O)c1N)c1ccc2c(c1)OCCO2 (stereo not drawn)	A350 fluor 2.4e-08M, 4-MU autofl 1.7e-08M, GBA activity inconclusive
O=C1[C@H]2[C@H]3[C@H](O)[C@H](O)C/C(=N/OCc4ccccc4)[C@H]3CC[C@@H]2C(=O)N1c1cccc(Oc2ccccc2)c1	none (no result: A350 fluor, 4-MU autofl, GBA activity)
COc1cccc(C(=O)N(Cc2cc3cc(C)ccc3[nH]c2=O)C(C)C)c1	A350 fluor inconclusive, 4-MU autofl inconclusive, HSD17B inhib inconclusive
Cc1cccc(NC(=O)c2cc(-c3ccco3)nc3ccccc23)n1	HADH2 inhib inconclusive, A350 fluor 2.2e-07M, 4-MU autofl 2.2e-07M, HSD17B inhib 25µM
C=CCn1c(=O)c2c(nc3n2CCN3c2cccc(Cl)c2C)n(C)c1=O	none
OC[C@@H]1O[C@@H](n2cnc3c(NC4CCCCC4)ncnc32)[C@@H](O)[C@H]1O	none (no result: GBA activity)
CC1=CC(C)(C)Nc2ccc(OC(=O)CN3C(=O)CCC3=O)cc21	HADH2 inhib inconclusive, HSD17B inhib inconclusive (no result: A350 fluor, 4-MU autofl, GBA activity)
CC(C)c1nc2oc3c(NCC4CCCO4)ncnc3c2c2c1CCC2 (stereo not drawn)	HADH2 inhib 32µM, A350 fluor inconclusive, HSD17B inhib 32µM
CC(=O)NC(CC(=O)O)C(=O)NC(CCC(=O)O)C(=O)O (stereo not drawn)	none (no result: HADH2 inhib, A350 fluor, 4-MU autofl, GBA activity)
COc1ccc(O[C@H]2C=C[C@@H](c3ccccc3)O[C@@H]2CON=C(C)C)cc1	none (no result: A350 fluor, 4-MU autofl, GBA activity)
O=C(O)c1cc(-c2ccco2)nc2ccc(Br)cc12	HADH2 inhib 13µM, A350 fluor 1.5e-07M, 4-MU autofl 1.4e-07M, HSD17B inhib 16µM
CCCc1nc2oc3c(NCc4ccccn4)ncnc3c2c2c1COC(C)(C)C2	HADH2 inhib inconclusive, HSD17B inhib 13µM
CN1CCN(c2c(F)cc3c(=O)c(C(=O)O)cn4c3c2SCC4)CC1	HADH2 inhib inconclusive, A350 fluor 7.4e-07M, 4-MU autofl 5.5e-07M, HSD17B inhib 25µM
O=C(NCC1CCCO1)c1cc(-c2ccco2)nc2ccccc12 (stereo not drawn)	HADH2 inhib 13µM, A350 fluor 2.3e-06M, 4-MU autofl 2.5e-06M, HSD17B inhib 25µM
Cc1cccc(N(C)C(=O)c2cc3cc4ccc(C)cc4nc3o2)c1	A350 fluor inconclusive, HSD17B inhib inconclusive
CCOC(=O)c1ccc(CC(=O)c2oc3cc(O)ccc3c2C)o1	HADH2 inhib inconclusive, A350 fluor 5.7e-08M, 4-MU autofl 3.9e-08M, HSD17B inhib 32µM
CCOC(=O)c1ccc(-c2c(C(=O)OCC)oc3cc(O)c(CC)cc3c2=O)o1	HADH2 inhib 6.3µM, A350 fluor 1.2e-08M, 4-MU autofl 1e-08M
CC1=CC(C)(C)Nc2cc(C)c(C)cc21	A350 fluor 2.5e-08M, 4-MU autofl 2.7e-08M, HSD17B inhib inconclusive
CCCc1nc2oc3c(NCC4CCCO4)ncnc3c2c2c1COC(C)(C)C2 (stereo not drawn)	HADH2 inhib inconclusive, HSD17B inhib 3.2µM
C[C@@H]1Cc2ccccc2N1NC(=O)c1ccc(Cl)c(S(N)=O)c1 (stereo partly drawn)	A350 fluor inconclusive, 4-MU autofl inconclusive (no result: GBA activity)
CC(C)(C)NC(=O)COC(=O)c1snc(C(=O)NC2CCCCC2)c1N	A350 fluor 3.2e-07M, 4-MU autofl 3.9e-07M, HSD17B inhib 25µM
